Assay outcomes: PubChem, National Center for Advancing Translational Sciences (NCATS)
Only a selection was taken, and hits are over-represented in it overall.
TDP1 cell noCPT = qHTS for Inhibitors of human tyrosyl-DNA phosphodiesterase 1 (TDP1): qHTS in cells in absence of CPT; DT40 Tdp1-/- hTDP1 cells, no CPT, ATP luminescence, 48 h; actives 15% (n = 420,000); Potency, µM (series often up to 46.2 µM), for inactives: at the top dose activity change, negative = growth inhibition, usual class: inhibitors; AID 686978, 2013; also: potency is read from the fitted curve at half-maximal effect; nearly all actives have a fitted effect of over 55% in size
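Seeded 400 DT40-hTDP1 cells/well (vehicle DMSO, no 20 nM CPT); pinned compounds; ≥48 hr at 37 °C; CellTiter-Glo luminescence as viability measure.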
HT1080-NT tox = kills 2HG-producing HT-1080-NT fibrosarcoma cells. actives 1.6% (n = 360,000). HT-1080-NT fibrosarcoma viability, CellTiter-Glo ATP luminescence, 48 h. Potency, µM (titrated, usually from 46.1 µM), for the others: at the top dose activity, negative = less viability, most hits filed as cytotoxic;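 also: NT is the 2HG producing partner of a matched IDH1 knockdown line; potency is read from the fitted curve at half-maximal effect; 0% = DMSO-treated cells and -100% = media-only wells without cells; nearly all actives have a fitted effect of over 55% in size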
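Luminescent CellTiter-Glo readout after 48 hours of compound exposure at 37 degrees C defined viability of HT-1080-NT cells. Activity was normalized to DMSO wells and cell-free media wells; concentration-response curves were fitted and assigned curve classes.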
IL-1B inflam inh = inhibitors of inflammasome signaling (IL-1 beta secretion). THP-1 LPS/ATP IL-1B secretion, AlphaLISA, 16 h; active compounds read low. actives 4.7% (n = 360,000). AID 743279. activity change, % at 57.5 µM; in the data active = activity change below about -50%; inconclusive = mostly about -30% to -49%
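THP-1 cells pretreated 1 hr with compounds (up to 57.5 uM final), then stimulated with LPS (250 ng/mL final) plus ATP (1.25 mM final); secreted IL-1B measured by AlphaLISA after 16 hr, decreased signal indicating inhibition.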
TDP1 cell CPT = DT40-hTDP1 cell growth loss with CPT; chicken DT40 Tdp1-/-;hTDP1 cells + 20 nM CPT, ATP luminescence, 48 h; actives 12% (n = 420,000); Potency, µM (titrated, usually from 46.2 µM), without a hit: at the top dose activity change, negative = growth inhibition, hits mostly inhibitors; also: potency is read from the fitted curve at half-maximal effect; nearly all actives have a fitted effect of over 55% in size
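Chicken DT40 Tdp1-/- cells stably complemented with human TDP1 were seeded at 400 cells/well in medium containing 20 nM camptothecin, exposed to pin-transferred compounds, and grown at 37 °C for at least 48 hr. Viability was read as ATP luminescence.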
HT1080 IDH1KD tx = kills HT-1080 cells with IDH1 knockdown; actives 2% (n = 360,000); Potency, µM (titrated, usually from 46.1 µM), for inactives: at the highest dose activity, negative = toxicity, actives largely listed as cytotoxic; HT-1080 IDH1 knockdown viability, ATP luminescence, 48 h; AID 686971;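 also: potency is read from the fitted curve at half-maximal effect; 0% = DMSO wells and -100% = cell-free medium wells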
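Luminescent ATP read-out (CellTiter-Glo, 10 min at room temperature) after 48 h compound exposure at 37 °C gave viability of IDH1-knockdown HT-1080 cells. Activity was normalised to DMSO and cell-free wells, then fitted as concentration-response curves.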
12-LOX inh = ALOX12 (human) lipoxygenase inhibition; P18054; purified 12hLO, xylenol orange hydroperoxide absorbance; Potency, µM (series often up to 108 µM), for inactives: at the highest dose activity change, negative = inhibition, usual class: inhibitors; actives 1.1% (n = 580,000); AID 1671190; also: potency is read from the fitted curve at half-maximal effect
Target sequence (P18054 whole entry, looked up): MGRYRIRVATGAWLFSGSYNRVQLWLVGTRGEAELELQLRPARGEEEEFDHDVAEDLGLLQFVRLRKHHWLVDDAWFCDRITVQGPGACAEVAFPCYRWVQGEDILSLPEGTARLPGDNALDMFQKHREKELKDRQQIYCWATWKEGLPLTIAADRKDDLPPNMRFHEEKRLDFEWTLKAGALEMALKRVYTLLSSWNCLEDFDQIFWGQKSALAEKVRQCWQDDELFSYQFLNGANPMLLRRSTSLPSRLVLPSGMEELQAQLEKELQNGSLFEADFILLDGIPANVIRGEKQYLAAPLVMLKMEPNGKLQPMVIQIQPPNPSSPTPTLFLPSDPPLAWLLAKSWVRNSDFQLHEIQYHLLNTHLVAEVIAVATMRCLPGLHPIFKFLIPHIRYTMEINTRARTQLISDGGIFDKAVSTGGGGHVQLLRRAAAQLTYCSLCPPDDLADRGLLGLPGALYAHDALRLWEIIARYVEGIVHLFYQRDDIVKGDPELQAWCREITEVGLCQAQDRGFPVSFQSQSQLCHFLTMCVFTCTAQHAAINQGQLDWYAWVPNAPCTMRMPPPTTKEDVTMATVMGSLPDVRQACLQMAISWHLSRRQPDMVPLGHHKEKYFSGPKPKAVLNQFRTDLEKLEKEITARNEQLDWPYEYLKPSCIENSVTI
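Purified human 12hLO at 150 nM in 25 mM Hepes, 0.01% Triton X-100, pH 7.0, preincubated 15 min at room temperature with compound. Reaction started with 40 uM arachidonic acid, 30 min at room temperature. Hydroperoxide measured by Fe-xylenol orange, 573/405 nm absorbance ratio.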
An asterisk follows results filed as active; [ ] = dose if it differs, or a comment. Unless noted, calls follow the shape of the dose curve; as a rule, active = well fitted curve in the direction sought with a large enough effect; inconclusive = small, poorly fitted or top-dose-only effect, or another doubt; inactive = no such curve, though single readings can be large; an effect the other way counts as inactive or inconclusive. Unless noted, % is scaled to controls: 0 for no effect and ±100 for the full control effect.

`Cc1cnc(-c2cccnc2)n1CC1CCN(C(=O)c2ccco2)CC1` gave 12-LOX inh 10.9%.
Screening O=C(NNC(=O)C1CCN(S(=O)(=O)c2ccccc2)CC1)c1ccccc1O returned TDP1 cell noCPT 25.9µM*, HT1080-NT tox inconclusive, IL-1B inflam inh 135.5, TDP1 cell CPT 7.31µM*, HT1080 IDH1KD tx inconclusive and 12-LOX inh -13.4%.
`CC(C)(C)OC(=O)/C=C/[C@@H]1Cc2cc(C(F)(F)F)ccc2N1` gave 12-LOX inh -23.1%.
Screening CC(C)(C)CC(C)(C)NCC(O)COc1ccc2c(c1)CCC2 (stereo not drawn) returned TDP1 cell noCPT 23.1µM*, HT1080-NT tox 20.6µM*, IL-1B inflam inh -75.1*, TDP1 cell CPT inconclusive, HT1080 IDH1KD tx inconclusive and 12-LOX inh -10.8%.
Screening O=C1C2CCCN2C(=O)N1CCCN1CCN(c2cccc(Br)c2)CC1 (stereo not drawn) returned TDP1 cell noCPT inconclusive, HT1080-NT tox -5.0%, IL-1B inflam inh 75.8, TDP1 cell CPT -22.0%, HT1080 IDH1KD tx -2.4% and 12-LOX inh 3.98µM*.
`NS(=O)(=O)N1CCCC(c2nc3ccccc3o2)C1` (stereo not drawn) gave 12-LOX inh 40.2%.
For CNc1oc(-c2ccccc2)nc1S(=O)(=O)c1ccc(C)cc1 the results were TDP1 cell noCPT -27.9%, HT1080-NT tox -1.6%, IL-1B inflam inh -1.9, TDP1 cell CPT -26.4%, HT1080 IDH1KD tx -2.3% and 12-LOX inh inconclusive.
`O=C(Cc1ccccc1[N+](=O)[O-])NCCCc1ccccc1` gave TDP1 cell noCPT inconclusive, HT1080-NT tox -14.7%, IL-1B inflam inh 0.7, TDP1 cell CPT 16.4µM*, HT1080 IDH1KD tx -16.0% and 12-LOX inh 15.7%.
For CCOc1ccc(N(CC(=O)N2CCN(c3ccccc3OC)CC2)S(=O)(=O)c2ccc(F)cc2)cc1 the results were TDP1 cell noCPT inconclusive, HT1080-NT tox 0.1%, IL-1B inflam inh inactive, TDP1 cell CPT inconclusive, HT1080 IDH1KD tx -9.4% and 12-LOX inh 16.3%.
Screening Cc1ccc(NC(=S)NCCc2ccccc2)nc1 returned TDP1 cell noCPT 5.8µM*, HT1080-NT tox -16.7%, IL-1B inflam inh 38.8, TDP1 cell CPT inconclusive, HT1080 IDH1KD tx 3.6% and 12-LOX inh inconclusive.
For Cc1ccc(C2=C(O)c3ccccc3C(=O)C2=O)cc1 the results were TDP1 cell noCPT -10.9%, HT1080-NT tox -0.3%, IL-1B inflam inh 10.6, TDP1 cell CPT -29.0%, HT1080 IDH1KD tx -19.8% and 12-LOX inh inconclusive.
CN(C)c1cccc(NC(=O)C2Cc3c(-c4ccc(Cl)cc4)ccnc3O2)c1 (stereo not drawn) was read as TDP1 cell noCPT inconclusive, HT1080-NT tox inconclusive, IL-1B inflam inh -28.2, TDP1 cell CPT inconclusive, HT1080 IDH1KD tx inconclusive and 12-LOX inh -4.3%.
Screening CC(=O)C[C@H](O)CC(=O)[C@H]1OC(=O)CC/C=C\Cc2ccccc21 returned TDP1 cell noCPT 8.6%, HT1080-NT tox -1.4%, IL-1B inflam inh 28.7, TDP1 cell CPT 9.8%, HT1080 IDH1KD tx -10.8% and 12-LOX inh 5.8%.
Screening CN[C@H]1CCc2cc(OC)c(OC)c(OC)c2-c2ccc(OC)c(=O)cc21 returned TDP1 cell noCPT 0.13µM*, HT1080-NT tox -0.1%, IL-1B inflam inh 33.1, TDP1 cell CPT 0.0206µM*, HT1080 IDH1KD tx 12.4% and 12-LOX inh -9.3%.
`O=C(Cc1ccc(-c2ccccc2)cc1)Nc1ccccn1` gave TDP1 cell noCPT inconclusive, HT1080-NT tox -12.6%, IL-1B inflam inh -69.5*, TDP1 cell CPT 1.3%, HT1080 IDH1KD tx -25.0% and 12-LOX inh 18.5%.
Screening COc1ccc(C2=NOC3(CCN(Cc4cccn4C)C3)C2)cc1 (stereo not drawn) returned 12-LOX inh 25.6%[176 µM].
For COc1ccc(F)cc1C(=O)C1CCCN(Cc2cn(C)c3ccccc23)C1 (stereo not drawn) the results were TDP1 cell noCPT 13µM*, HT1080-NT tox inconclusive, IL-1B inflam inh -77.9*, TDP1 cell CPT 14.6µM*, HT1080 IDH1KD tx inconclusive and 12-LOX inh -4.1%.
`CC(=O)OCCN(C)c1cc(SC(C)C)c2nonc2c1[N+](=O)[O-]` gave TDP1 cell noCPT 16.4µM*, HT1080-NT tox inconclusive, IL-1B inflam inh -68.3*, TDP1 cell CPT 13µM*, HT1080 IDH1KD tx inconclusive and 12-LOX inh -26.6%.
For COc1ccc(C(=O)CCN2CCCCCC2)cc1 the results were TDP1 cell noCPT 3.16µM*, HT1080-NT tox inconclusive, IL-1B inflam inh -3.9, TDP1 cell CPT 3.16µM*, HT1080 IDH1KD tx 10µM* and 12-LOX inh -28.0%.
For COc1ccc(-c2noc(CCC(=O)N3CCN(c4cccc(Cl)c4)CC3)n2)cc1 the results were TDP1 cell noCPT 23.1µM*, HT1080-NT tox -8.5%, IL-1B inflam inh 3.9, TDP1 cell CPT inconclusive, HT1080 IDH1KD tx -11.0% and 12-LOX inh -2.7%.
For O=C(C1=C[C@@H](C2CC2)C[C@@H](OCCCCO)O1)N1CCN(Cc2ccccc2)CC1 the results were TDP1 cell noCPT -1.0%, HT1080-NT tox 11.1%, IL-1B inflam inh -8.0, TDP1 cell CPT -1.5%, HT1080 IDH1KD tx 6.7% and 12-LOX inh -5.9%.
For CC1(COc2ccccc2)COc2ccc(C(=O)NCc3ccco3)cc2N1 (stereo not drawn) the results were 12-LOX inh 2.6%[176 µM].
`CCN(CC)C(=O)CSc1nc2c(sc(=S)n2-c2ccccc2)c(=O)n1-c1ccc(OC)cc1OC` gave TDP1 cell noCPT inconclusive, HT1080-NT tox -9.0%, IL-1B inflam inh -16.9, TDP1 cell CPT inconclusive, HT1080 IDH1KD tx -2.9% and 12-LOX inh 10.8%.
Screening COC(=O)[C@@]1(C)CC[C@]2(C)CC[C@]3(C)C(=CC(=O)C4[C@@]5(C)CCC(=O)C(C)(C)C5CC[C@]43C)[C@@H]2C1 (stereo partly drawn) returned 12-LOX inh 8.2%.
Cc1ccccc1-c1noc(CSc2nc3cc4c(cc3c(=O)n2Cc2ccco2)OCO4)n1 was read as 12-LOX inh -3.0%.
